# Data as given in article PMC7819943, “Rice protein-binding microarrays: a tool to detect cis-acting elements near promoter regions in rice”.
# Over roughly 35,000 sequences, “fluorescence intensity (a.u.)” has its median near 10,000; the highest 2% begin near 52,000. The sample holds the highest values, similar sequences and a random draw of the others, so the mix is not that of the screen.
# Biological target: T1, OsWOX13 (Oryza sativa, UniProt Q5QMM3 1-267)
# T1 sequence: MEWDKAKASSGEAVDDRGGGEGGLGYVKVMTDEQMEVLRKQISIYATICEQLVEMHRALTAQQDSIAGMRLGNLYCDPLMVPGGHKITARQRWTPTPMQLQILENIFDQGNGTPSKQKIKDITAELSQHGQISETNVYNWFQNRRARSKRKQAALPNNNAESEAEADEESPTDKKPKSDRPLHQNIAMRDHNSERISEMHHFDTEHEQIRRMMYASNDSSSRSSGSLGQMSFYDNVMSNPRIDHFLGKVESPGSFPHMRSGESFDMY
# Assay: protein-binding microarray (RPBM); PBS, 2% BSA, 51.3 ng/ul salmon testes DNA, 50 uM zinc acetate, 200 nM TF, 25 C, 1 h; high values mean tight binding
# Conditions: protein: recombinant; tags: N-terminal polyhistidine and DsRed monomer fusion (pET32a); label: CyDye5-dUTP incorporated in the synthesized complementary strand; 3' TTTTT single-stranded linker to array surface; dsDNA, one strand shown
# Outline: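 The binding signal is fluorescence intensity per array feature (arbitrary units). Readings came from an Axon 4000B scanner after a washed, 2% BSA-blocked, double-stranded custom Agilent array had been incubated for 1 h at 25 °C with 200 nM protein and 50 µM zinc acetate. The protein was a Ni–NTA-purified transcription factor fused N-terminally to polyhistidine and DsRed, expressed in E. coli BL21-CodonPlus.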
row,Sequence,binding signal
1,AAAATAAATAAATAAATTTGGTAACATTGATTAATTAGGACGGAGTCACCTAGTGCAG,21200 fluorescence intensity (a.u.)
2,CAATGATTGGACTAAAGAAAATGCTAATATTAATGGTATGCGGAGTCACCTAGTGCAG,52300 fluorescence intensity (a.u.)
3,TCATGATTAAGATGGGCTCACTATGTAATTTTATTTATAACGGAGTCACCTAGTGCAG,8240 fluorescence intensity (a.u.)
4,AATACTTATTAATAATTAACATGTGTTAATTCATTGCTTCCGGAGTCACCTAGTGCAG,13400 fluorescence intensity (a.u.)
5,TTTGGGTGTTAGTGTCTTAATTAGTGTGTGAGCCCCATCCCGGAGTCACCTAGTGCAG,3790 fluorescence intensity (a.u.)
6,ATTAGTTGGATTGATTCAAACAAAGAGGTGATAATAATTGCGGAGTCACCTAGTGCAG,11900 fluorescence intensity (a.u.)
7,ACTTAATTATTGTTATGATTCATTCATGCATAAAGCGGTGCGGAGTCACCTAGTGCAG,55700 fluorescence intensity (a.u.)
8,AATCCTCTTAATTATTATTAGCGGTTCGTCCTATGATCTTCGGAGTCACCTAGTGCAG,7080 fluorescence intensity (a.u.)
9,TAATATTATATTTAATTTGCATTATTTTAAATATAGTACCCGGAGTCACCTAGTGCAG,3730 fluorescence intensity (a.u.)
10,ATCCGTCATCTGATTTAATCTCATACGTCCGCTATCCTCCCGGAGTCACCTAGTGCAG,4210 fluorescence intensity (a.u.)
11,GGTGACAGTTTGGTTAGTGACAAATAGTTACATTCTCGTTCGGAGTCACCTAGTGCAG,5070 fluorescence intensity (a.u.)
12,ATACACCAGTTGATTATAATGACAGTGATATTATGGTGGACGGAGTCACCTAGTGCAG,17800 fluorescence intensity (a.u.)
13,GTTTAGCAAATCCAGCACCCATTATACAGACTTTCTATGCCGGAGTCACCTAGTGCAG,65500 fluorescence intensity (a.u.)
14,TTCCGGACGTGTGATTGCGATGAGACGTGTTGCAATATCCCGGAGTCACCTAGTGCAG,7260 fluorescence intensity (a.u.)
15,TCAATTAATTAATTAATTAACTACACTTTCACACGAGTCTCGGAGTCACCTAGTGCAG,52700 fluorescence intensity (a.u.)
16,GTGACTGATTGACAGTATCAACCATCTAGTGTTAAGATAGCGGAGTCACCTAGTGCAG,52800 fluorescence intensity (a.u.)
17,AACGTATTTGGCCCAATTAAGTATATACATATGTAATGCGCGGAGTCACCTAGTGCAG,3420 fluorescence intensity (a.u.)
18,CACTGACGGAGAAATTTACCGGTCAATGGCCGTCGTCGGTCGGAGTCACCTAGTGCAG,18000 fluorescence intensity (a.u.)
19,CCAACTAATCATGCTTAGTTAGCAATTAAGCCATAAACAACGGAGTCACCTAGTGCAG,9180 fluorescence intensity (a.u.)
20,GACGCCGTCAGCAATGATTGCCTTGCTAGCAGCTGCTTGACGGAGTCACCTAGTGCAG,4390 fluorescence intensity (a.u.)
21,TGTGATTGAGGGAGTTAATTAGGACAAGTTAATAAGTGGCCGGAGTCACCTAGTGCAG,64500 fluorescence intensity (a.u.)
22,CATGATGATAGTGATAGCAACTCAAGCAATACTAACGCACCGGAGTCACCTAGTGCAG,14700 fluorescence intensity (a.u.)

row,Sequence,binding signal
1,TTGTATTTGTTAATGGAATGCTGATTGGTGCACAGCAAACCGGAGTCACCTAGTGCAG,29900 fluorescence intensity (a.u.)
2,GATACTAATTATAAATATTAAGTGTAGACTATTAATAAAACGGAGTCACCTAGTGCAG,6430 fluorescence intensity (a.u.)
3,TGGATTTTAAATTAAGTAAATTGCACCAGCGGTCCTTAAACGGAGTCACCTAGTGCAG,6480 fluorescence intensity (a.u.)
4,CTTGACAGGCACCGTGATACTTGGGTTCTTGATATAACTGCGGAGTCACCTAGTGCAG,34400 fluorescence intensity (a.u.)
5,ATCCTTATTTGATTCCTGATCAAATTAATACTGCTGCTTTCGGAGTCACCTAGTGCAG,3200 fluorescence intensity (a.u.)
6,AGTGATAAATTTGAGTGATTACTATATGACACCGTTGTGTCGGAGTCACCTAGTGCAG,55700 fluorescence intensity (a.u.)
7,GAGCGATTATAAAATTAATTGCTCCGCGGCTTAAGCCGAGCGGAGTCACCTAGTGCAG,5680 fluorescence intensity (a.u.)
8,CTGACAGGTATTATTGCTTGATATATTTTACTCACTTTACCGGAGTCACCTAGTGCAG,14800 fluorescence intensity (a.u.)
9,CCGGTCTCCAAATCTTTATTAATTGCTTCCTCAAAACCCCCGGAGTCACCTAGTGCAG,3980 fluorescence intensity (a.u.)
10,TAAATTGGCTATTACATTAGTTATAAATGATTTGGAGCTACGGAGTCACCTAGTGCAG,34400 fluorescence intensity (a.u.)
11,TCAAATATGACTAAATTAGTAGTTAAGTAGTATGGGAGAACGGAGTCACCTAGTGCAG,13400 fluorescence intensity (a.u.)
12,TTAGATAGATTAATATGTGATAGATCTTCACAAACAGACACGGAGTCACCTAGTGCAG,54900 fluorescence intensity (a.u.)
13,TTAAATTGGATCTGATTGATTTGTTTAAGGAAACCACCGGCGGAGTCACCTAGTGCAG,54600 fluorescence intensity (a.u.)
14,ATATATATAATTAGGATTGTTATATGCATAGGTTTGCATTCGGAGTCACCTAGTGCAG,18400 fluorescence intensity (a.u.)
15,ATAGATAGATAGATAATAGATAGATAGAAGATAGATAGATCGGAGTCACCTAGTGCAG,44600 fluorescence intensity (a.u.)
16,ACCCTAATTCTCCTAATCTCTTAGGAAATATGGAAGAAGCCGGAGTCACCTAGTGCAG,3170 fluorescence intensity (a.u.)
17,CCACCTCTAATGAAGAGGTGATTGCAACCATTCATCTCTTCGGAGTCACCTAGTGCAG,12000 fluorescence intensity (a.u.)
18,ATGTGATTATTTCGTCCTGCTGTAAACTTGGTGCAAGTGACGGAGTCACCTAGTGCAG,18600 fluorescence intensity (a.u.)
19,ATTGATTATTATTTTAAAATAAAATGGCGTGTTAGGTTTTCGGAGTCACCTAGTGCAG,47300 fluorescence intensity (a.u.)
20,TTATCCAAAACGTCAATTAATATAGAACTAGAGTGAGTACCGGAGTCACCTAGTGCAG,4500 fluorescence intensity (a.u.)
21,GCTGATGACTTTTCTCCCGGTTTCATATTTTCTTTTAGAACGGAGTCACCTAGTGCAG,8420 fluorescence intensity (a.u.)
22,TCTTAATTGAAAGAGTTTTCATCATGTCTTTCAGTCACCACGGAGTCACCTAGTGCAG,53900 fluorescence intensity (a.u.)
